Test results as given in PubChem BioAssay (NCI).
Compounds without any hit were thinned out: in the full panel of roughly 83,000, 20% have a hit.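 The endpoint reported here, percent growth, reads 100 for growth as untreated, 0 for no net growth and -100 for all cells dead.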 Active and inactive are the calls of the source. The calls were made as follows: active = growth percent below 10; inactive = the rest.

system: MDA-MB-435 melanoma; assay: NCI-60 one-dose screen, 48 h (100 = growth as untreated, 0 = no growth, -100 = all killed); details: 10 µM unless noted

Row | SMILES | growth
1 | COC(=O)[C@@H](Cc1c[nH]c2ccccc12)NC(=O)CCCCOc1cc(O)c2c(=O)cc(-c3ccccc3)oc2c1 | 91.6% (inactive)
2 | CCOC(=O)c1cnc2c(-c3ccc(Cl)c(Cl)c3)cnn2c1 | -20.3% (active)
3 | O=C(Nc1cccc(Cl)c1)Nc1nc2cc([N+](=O)[O-])ccc2o1 | 40.9% (inactive)
4 | CCOP(=O)(OCC)OC[C@]12CCC(C)(C)CC1C1=CC[C@@H]3[C@@]4(C)CCCNC(C)(C)[C@@H]4CC[C@@]3(C)[C@]1(C)CC2 (stereo partly drawn) | 90.6% (inactive)
5 | CS(=O)(=O)c1ccc(/C(=N/N=C(N)N)c2ccc(Cl)cc2)cc1 | 8.68% (active)
6 | O=c1nc(Nc2ccc([N+](=O)[O-])cc2O)sc2ccccc12 | -42.9% (active)
7 | O=C1C(SCc2ccccc2)=C(Cl)CN1c1ccc(Cl)cc1 | 100% (inactive)
8 | CCCC/C(=C\c1ccc(O)c(O)c1)C(=O)NC(Cc1ccccc1)C(=O)C(=O)NCCc1ccc(OC)cc1 (stereo not drawn) | 94.3% (inactive)
9 | COc1ccc(-c2cc(-c3ccc(N4CCOCC4)cc3)n3c(n2)nc2ccccc23)cc1OC | 93.1% (inactive)
10 | C#C[C@]1(O)CC[C@H]2[C@@H]3CC=C4c5sc(Nc6ccc(C)cn6)nc5CC[C@]4(C)[C@H]3CC[C@@]21C | -51.8% (active)
11 | CS(=O)(=O)c1ccc(/C(=N/N=C(N)N)c2ccc(F)cc2)cc1 | 11.4% (inactive)
12 | CC(=O)Nc1ccccc1-c1nc2ccccc2s1 | 98.8% (inactive)
13 | COc1ccc(/C=N/NC(=O)c2c(N)nn(C)c2Nc2ccccc2)cc1Oc1ccccc1 | 101% (inactive)
14 | C=C(C)[C@@H]1CC[C@]2(COP(=O)(OCC)OCC)CC[C@]3(C)[C@H](CC[C@@H]4[C@@]5(C)CC[C@H](OP(=O)(OCC)OCC)C(C)(C)[C@@H]5CC[C@]43C)[C@@H]12 | 61% (inactive)
15 | N#Cc1c(-c2cccs2)cc(-c2cnccn2)nc1SCC(=O)N/N=C/c1ccccc1 | 23.6% (inactive)
16 | COc1cccc2c1[C@H](OC)[C@]13O[C@@]1(C2=O)[C@H](O)[C@H](C)[C@@](O)(C(=O)[C@@H]1O[C@H]1C)[C@@H]3O | -72.7% (active)
17 | C#CCN(C)CCCOc1ccc(NCc2ccc(C(=O)NO)cc2)cc1Cl | 9.64% (active)
18 | CCN(CC)c1ccc(/C=N/NC(=O)c2ccc(NS(C)(=O)=O)cc2)cc1 | 37.3% (inactive)
19 | COc1ccc2c(c1)c(-c1nnc(N)nc1-c1c[nH]c3ccc(F)cc13)cn2C | 3.37% (active)
20 | Cc1ccc(S(=O)(=O)NCCCNc2nccc(-c3[nH]c(-c4ccccc4)nc3-c3ccc(F)c(O)c3)n2)cc1 | 17.6% (inactive)

Row | SMILES | growth
21 | COc1ccc(-c2c(C(N)=O)c(N)n(Cc3nc4ccccc4[nH]3)c(=O)c2C#N)c(OC)c1 | 109% (inactive)
22 | Brc1ccc2[nH]cc(-c3nn4cc(-c5nccs5)nc4s3)c2c1 | 12.9% (inactive)
23 | CNc1sc(S(=O)(=O)NC)nc1S(=O)(=O)c1ccc(C)cc1 | 105% (inactive)
24 | COc1ccc(C(=NNS(=O)(=O)c2ccc(C)cc2)c2ccccc2)cc1OC | 106% (inactive)
25 | N#Cc1c(-c2cccs2)cc(-c2cnccn2)nc1SCC(=O)N/N=C/c1ccncc1 | 104% (inactive)
26 | Cc1ncn(-c2ccc(/C=N/Nc3ccnc4cc(Cl)ccc34)cc2)c1C | -80.2% (active)
27 | C#Cc1nc(/C=C/C(=O)NO)cs1 | 61.1% (inactive)
28 | CCS(=O)(=O)Nc1ccc(C(=O)CC2(O)C(=O)Nc3ccccc32)cc1 (stereo not drawn) | 108% (inactive)
29 | C1=CC(c2nn3c(-c4ccccc4)nnc3s2)=Cc2ccccc2O1 | 46.7% (inactive)
30 | Cc1[nH]c(C(=O)Nc2ccc(C(N)=O)cc2N2CCOC(C)C2)c(Cl)c1Cl (stereo not drawn) | 96.1% (inactive)
31 | O=C(/C=C/c1ccccc1)c1cccc(O)c1 | 95.9% (inactive)
32 | COC(=O)CCCNCCCn1ccc2cc(NCc3cccc(-c4ccccc4)c3C)ccc21 | 70.9% (inactive)
33 | C/C(=N\NC(=O)/C=C/CC(=O)O)c1nnn(-c2ccc([N+](=O)[O-])cc2)c1C | 103% (inactive)
34 | O=C(/C=C/c1ccc(F)cc1)Nc1cccc2cccnc12 | 107% (inactive)
35 | CC(C)NC(=O)c1cc(-c2ccc(NC(=O)Nc3ccc(F)cc3)cc2)nc2cccnc12 | 98.7% (inactive)
36 | O=C(/C=C/c1cccc(C(F)(F)F)c1)Nc1cccc(C(F)(F)F)c1 | 48.5% (inactive)
37 | Clc1ccc(CSc2nnc(-c3ccc(Cl)cc3)n2-c2ccccc2)cc1 | 90% (inactive)
38 | COc1ccc(/C=N/N=C(/c2ccccc2)c2ccc3nc(-c4ccc(Cl)cc4)[nH]c3c2)cc1 | 85% (inactive)
39 | N#Cc1cnc2ccc(-c3cnc4n[nH]nc4c3)cc2c1N1CCc2cc(F)c(Cl)cc21 | 19.5% (inactive)

system: SW-620 colon; assay: as above; details: 10 µM unless noted

Row | SMILES | growth
40 | COC(=O)[C@@H](Cc1c[nH]c2ccccc12)NC(=O)CCCCOc1cc(O)c2c(=O)cc(-c3ccccc3)oc2c1 | 95.8% (inactive)
41 | CCOC(=O)c1cnc2c(-c3ccc(Cl)c(Cl)c3)cnn2c1 | 42.3% (inactive)
42 | O=C(Nc1cccc(Cl)c1)Nc1nc2cc([N+](=O)[O-])ccc2o1 | 22.3% (inactive)
43 | CCOP(=O)(OCC)OC[C@]12CCC(C)(C)CC1C1=CC[C@@H]3[C@@]4(C)CCCNC(C)(C)[C@@H]4CC[C@@]3(C)[C@]1(C)CC2 (stereo partly drawn) | 66.3% (inactive)
44 | CS(=O)(=O)c1ccc(/C(=N/N=C(N)N)c2ccc(Cl)cc2)cc1 | 74.6% (inactive)
45 | O=c1nc(Nc2ccc([N+](=O)[O-])cc2O)sc2ccccc12 | 22.3% (inactive)
46 | O=C1C(SCc2ccccc2)=C(Cl)CN1c1ccc(Cl)cc1 | 101% (inactive)
47 | CCCC/C(=C\c1ccc(O)c(O)c1)C(=O)NC(Cc1ccccc1)C(=O)C(=O)NCCc1ccc(OC)cc1 (stereo not drawn) | 101% (inactive)
48 | COc1ccc(-c2cc(-c3ccc(N4CCOCC4)cc3)n3c(n2)nc2ccccc23)cc1OC | 99.2% (inactive)
49 | C#C[C@]1(O)CC[C@H]2[C@@H]3CC=C4c5sc(Nc6ccc(C)cn6)nc5CC[C@]4(C)[C@H]3CC[C@@]21C | -53.1% (active)
50 | CS(=O)(=O)c1ccc(/C(=N/N=C(N)N)c2ccc(F)cc2)cc1 | 59.9% (inactive)
51 | CC(=O)Nc1ccccc1-c1nc2ccccc2s1 | 107% (inactive)
52 | COc1ccc(/C=N/NC(=O)c2c(N)nn(C)c2Nc2ccccc2)cc1Oc1ccccc1 | 100% (inactive)
53 | C=C(C)[C@@H]1CC[C@]2(COP(=O)(OCC)OCC)CC[C@]3(C)[C@H](CC[C@@H]4[C@@]5(C)CC[C@H](OP(=O)(OCC)OCC)C(C)(C)[C@@H]5CC[C@]43C)[C@@H]12 | 38.4% (inactive)
54 | N#Cc1c(-c2cccs2)cc(-c2cnccn2)nc1SCC(=O)N/N=C/c1ccccc1 | 8.83% (active)
55 | COc1cccc2c1[C@H](OC)[C@]13O[C@@]1(C2=O)[C@H](O)[C@H](C)[C@@](O)(C(=O)[C@@H]1O[C@H]1C)[C@@H]3O | -14.7% (active)
56 | C#CCN(C)CCCOc1ccc(NCc2ccc(C(=O)NO)cc2)cc1Cl | 12.2% (inactive)
57 | CCN(CC)c1ccc(/C=N/NC(=O)c2ccc(NS(C)(=O)=O)cc2)cc1 | 40.5% (inactive)
58 | COc1ccc2c(c1)c(-c1nnc(N)nc1-c1c[nH]c3ccc(F)cc13)cn2C | 25.7% (inactive)
59 | Cc1ccc(S(=O)(=O)NCCCNc2nccc(-c3[nH]c(-c4ccccc4)nc3-c3ccc(F)c(O)c3)n2)cc1 | 115% (inactive)

Row | SMILES | growth
60 | COc1ccc(-c2c(C(N)=O)c(N)n(Cc3nc4ccccc4[nH]3)c(=O)c2C#N)c(OC)c1 | 105% (inactive)
61 | Brc1ccc2[nH]cc(-c3nn4cc(-c5nccs5)nc4s3)c2c1 | 25.2% (inactive)
62 | CNc1sc(S(=O)(=O)NC)nc1S(=O)(=O)c1ccc(C)cc1 | 109% (inactive)
63 | COc1ccc(C(=NNS(=O)(=O)c2ccc(C)cc2)c2ccccc2)cc1OC | 101% (inactive)
64 | N#Cc1c(-c2cccs2)cc(-c2cnccn2)nc1SCC(=O)N/N=C/c1ccncc1 | 112% (inactive)
65 | Cc1ncn(-c2ccc(/C=N/Nc3ccnc4cc(Cl)ccc34)cc2)c1C | -60.4% (active)
66 | C#Cc1nc(/C=C/C(=O)NO)cs1 | 45.8% (inactive)
67 | CCS(=O)(=O)Nc1ccc(C(=O)CC2(O)C(=O)Nc3ccccc32)cc1 (stereo not drawn) | 103% (inactive)
68 | C1=CC(c2nn3c(-c4ccccc4)nnc3s2)=Cc2ccccc2O1 | 16.6% (inactive)
69 | Cc1[nH]c(C(=O)Nc2ccc(C(N)=O)cc2N2CCOC(C)C2)c(Cl)c1Cl (stereo not drawn) | 109% (inactive)
70 | O=C(/C=C/c1ccccc1)c1cccc(O)c1 | 104% (inactive)
71 | COC(=O)CCCNCCCn1ccc2cc(NCc3cccc(-c4ccccc4)c3C)ccc21 | 66.5% (inactive)
72 | C/C(=N\NC(=O)/C=C/CC(=O)O)c1nnn(-c2ccc([N+](=O)[O-])cc2)c1C | 100% (inactive)
73 | O=C(/C=C/c1ccc(F)cc1)Nc1cccc2cccnc12 | 101% (inactive)
74 | CC(C)NC(=O)c1cc(-c2ccc(NC(=O)Nc3ccc(F)cc3)cc2)nc2cccnc12 | 108% (inactive)
75 | O=C(/C=C/c1cccc(C(F)(F)F)c1)Nc1cccc(C(F)(F)F)c1 | 33.5% (inactive)
76 | Clc1ccc(CSc2nnc(-c3ccc(Cl)cc3)n2-c2ccccc2)cc1 | 91.6% (inactive)
77 | COc1ccc(/C=N/N=C(/c2ccccc2)c2ccc3nc(-c4ccc(Cl)cc4)[nH]c3c2)cc1 | 88.3% (inactive)
78 | N#Cc1cnc2ccc(-c3cnc4n[nH]nc4c3)cc2c1N1CCc2cc(F)c(Cl)cc21 | 26.8% (inactive)
